Among the data in PubChem BioAssay (NCI) are growth values, retold here.

Test systems include HCT-15 colon; HT29 colon; SNB-75 CNS; SNB-19 CNS; U251 CNS; PC-3 prostate; SK-MEL-5 melanoma; UACC-62 melanoma; LOX IMVI melanoma; SK-MEL-28 melanoma.
Experiment in all cases: NCI-60 one-dose screen, 48 h (100 = growth as untreated, 0 = no growth, -100 = all killed)
Common to all, as to details: 10 µM unless noted

The structures appear in SMILES notation. Compounds without any hit were thinned out: in the full panel of roughly 83,000, 20% have a hit.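 For each line, cells grew in 96-well plates with the test compound present at a single concentration for 48 hours.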 Unmarked numbers belong to inactive results. Active and inactive are the calls of the source. Rule for the calls: active = growth percent below 10; inactive = the rest.

Take `CNCCCn1c2c(c3ccc(Cl)cc3c1=O)C(=O)c1cc(OC)cnc1-2`: the growth was -57.6% (active) with HCT-15 colon; -80.5% (active) in the assay with HT29 colon; 14.7% in the assay with SNB-75 CNS; 28.3% with SNB-19 CNS; -86.5% (active) in the assay with U251 CNS; 38.6% in the assay with PC-3 prostate. Besides, the growth in the assay with SK-MEL-5 melanoma was 32.4%; in the assay with UACC-62 melanoma, 11%; with LOX IMVI melanoma, -83.7% (active); in the assay with SK-MEL-28 melanoma it was 72.2%.
With `C[Si](C)(C)C(c1ccccc1)c1ccccc1`, the growth is 91.8% in the assay on HCT-15 colon; 101% with HT29 colon; 102% in the assay with SNB-75 CNS; 111% with SNB-19 CNS; 100% in the assay on U251 CNS; 80.3% with PC-3 prostate. Besides, the growth with SK-MEL-5 melanoma was 115%; in the assay on UACC-62 melanoma, 108%; with LOX IMVI melanoma it was 95.9%; in the assay with SK-MEL-28 melanoma, 115%.
On to `C=C1C(=O)O[C@H]2[C@H]1CC/C(COC(=O)NCc1cccc(OC)c1)=C\CC[C@@]1(C)O[C@@H]21`, for which the growth with HCT-15 colon is -3.38% (active); with HT29 colon, -29.9% (active); in the assay on SNB-75 CNS it was 71.1%; in the assay with SNB-19 CNS, 69.9%; with U251 CNS, 39.4%; in the assay on PC-3 prostate, 40.1%. Besides, the growth in the assay on SK-MEL-5 melanoma was 29.8%; with UACC-62 melanoma, 31.5%; with LOX IMVI melanoma it was 5.61% (active); in the assay with SK-MEL-28 melanoma it was 22.5%.
As to `CCOC(=O)N1C2CCC(C2)N1C(=O)OCC`, the growth was 106% in the assay on HCT-15 colon; 107% in the assay on HT29 colon; 71.6% in the assay on SNB-75 CNS; 100% in the assay on SNB-19 CNS; 99.1% in the assay on U251 CNS; 105% in the assay with PC-3 prostate. The growth with SK-MEL-5 melanoma was 104%; in the assay on UACC-62 melanoma, 98.2%; with LOX IMVI melanoma, 99.7%; with SK-MEL-28 melanoma, 97.4%.
Turning to `CCN1C(=O)C(C)C=C(C)C=C1C` (stereo not given), the growth with HCT-15 colon was 99.9%; in the assay with HT29 colon, 111%; in the assay with SNB-75 CNS it was 104%; in the assay with SNB-19 CNS, 109%; with U251 CNS, 111%; in the assay with PC-3 prostate, 123%. Besides, the growth with SK-MEL-5 melanoma is 98.1%; in the assay on UACC-62 melanoma, 103%; in the assay with LOX IMVI melanoma it was 103%; in the assay with SK-MEL-28 melanoma, 116%.
On to `C#Cc1cccc(Nc2nc3cc([N+](=O)[O-])ccc3nc2Nc2ccc(O)cc2)c1`, for which the growth in the assay on HCT-15 colon was 0.208% (active); with HT29 colon, -80.7% (active); in the assay on SNB-75 CNS, 43.8%; in the assay with SNB-19 CNS, 23.3%; with U251 CNS, 2.57% (active); in the assay with PC-3 prostate, 2.88% (active). Moreover, the growth in the assay on SK-MEL-5 melanoma is 47.1%; with UACC-62 melanoma, -15.9% (active); in the assay with LOX IMVI melanoma, -87.5% (active); in the assay with SK-MEL-28 melanoma, 21.5%.
As for `COc1cc(C2CC(c3ccc(C)cc3)=NN2C=O)ccc1Oc1nc2c(c(=O)n(C)c(=O)n2C)n1C` (stereo not given), the growth in the assay on HCT-15 colon is 94.3%; in the assay with HT29 colon it was 72.6%; in the assay on SNB-75 CNS, 93%; in the assay on SNB-19 CNS, 67.2%; with U251 CNS, 92.7%; in the assay with PC-3 prostate, 74.3%. Besides, the growth in the assay with SK-MEL-5 melanoma is 58.1%; in the assay on UACC-62 melanoma it was 94.5%; in the assay with LOX IMVI melanoma it was 60.6%; with SK-MEL-28 melanoma, 106%.
For `Cc1cc(-c2ccccc2)on1`, the growth was 101% in the assay with HCT-15 colon; 106% in the assay on HT29 colon; 99.2% in the assay on SNB-75 CNS; 104% in the assay on SNB-19 CNS; 108% with U251 CNS; 97.7% with PC-3 prostate. The growth in the assay on SK-MEL-5 melanoma was 109%; in the assay with UACC-62 melanoma, 110%; in the assay with LOX IMVI melanoma, 99.4%; in the assay on SK-MEL-28 melanoma, 109%.
Take `CC(C)[C@@]12C[C@@H](OC(=O)[C@H]3CO3)[C@@](C)(O1)[C@@H]1CC[C@@H](C)[C@H]1[C@@H]2OC(=O)/C=C/c1ccccc1`: the growth in the assay on HCT-15 colon was 55.5%; in the assay on HT29 colon, 84.3%; in the assay on SNB-75 CNS, 71.4%; in the assay with SNB-19 CNS, 86.6%; in the assay on U251 CNS, 67.8%; in the assay on PC-3 prostate it was 60.7%. Besides, the growth is 93.4% in the assay on SK-MEL-5 melanoma, 70.1% in the assay on UACC-62 melanoma, 70.9% in the assay with LOX IMVI melanoma and 106% in the assay with SK-MEL-28 melanoma.
Regarding `O=C(/C=C/c1ccccc1Br)c1cccc(OCCCCOc2cccc(C(=O)/C=C/c3ccccc3Br)c2)c1`, the growth in the assay on HCT-15 colon is 81.6%; in the assay on HT29 colon, 89.3%; with SNB-75 CNS, 79.7%; in the assay on SNB-19 CNS, 90.8%; with U251 CNS, 77%; in the assay on PC-3 prostate, 92%. Also, the growth was 98.7% in the assay with SK-MEL-5 melanoma, 78.8% in the assay on UACC-62 melanoma, 86.4% in the assay on LOX IMVI melanoma and 102% with SK-MEL-28 melanoma.
`CC(C)N(C(=S)SSC(=S)N(C(C)C)C(C)C)C(C)C`: the growth is 97.7% with HCT-15 colon; 88.1% in the assay with HT29 colon; 102% in the assay on SNB-75 CNS; 109% in the assay on SNB-19 CNS; 94.5% in the assay on U251 CNS; 86.4% in the assay with PC-3 prostate. In addition, the growth in the assay with SK-MEL-5 melanoma is 109%; in the assay on UACC-62 melanoma it was 105%; with LOX IMVI melanoma it was 97.1%; with SK-MEL-28 melanoma, 100%.
With `COc1cc(/C=C/c2cc(/C=C/c3ccc(O)c(OC)c3)n(C(=O)Nc3ccc(F)c(Cl)c3)n2)ccc1O`, the growth with HCT-15 colon is 6.64% (active); in the assay with HT29 colon, -33.6% (active); in the assay with SNB-75 CNS, -12.6% (active); with SNB-19 CNS, 4.42% (active); in the assay with U251 CNS it was -1.59% (active); with PC-3 prostate it was -14.3% (active). The growth was -73.9% (active) with SK-MEL-5 melanoma, -37.4% (active) in the assay on UACC-62 melanoma, -20.9% (active) with LOX IMVI melanoma and 7.89% (active) in the assay with SK-MEL-28 melanoma.
As for `Nc1nc(NC2CC2)cc(-c2cccc(Cl)c2Cl)n1`, the growth in the assay on HCT-15 colon was 25%; with HT29 colon, 13.6%; in the assay on SNB-75 CNS, 39.2%; with SNB-19 CNS it was 59.1%; in the assay with U251 CNS, 39.1%; in the assay on PC-3 prostate, 64.6%. Besides, the growth was 46.5% with SK-MEL-5 melanoma, 36.1% in the assay on UACC-62 melanoma, 40.7% with LOX IMVI melanoma and 68.7% in the assay on SK-MEL-28 melanoma.
As to `C=CCOC(=O)C1=C(C)NC2=C(C(=O)CCC2)C1c1ccc(F)cc1` (stereo not given), the growth was 105% in the assay with HCT-15 colon; 101% with HT29 colon; 80.3% in the assay on SNB-75 CNS; 85.2% in the assay on SNB-19 CNS; 97.8% in the assay on U251 CNS; 90.1% in the assay on PC-3 prostate. Besides, the growth was 98.8% with SK-MEL-5 melanoma, 80.6% in the assay with UACC-62 melanoma, 97.1% with LOX IMVI melanoma and 101% in the assay on SK-MEL-28 melanoma.
